In ChEMBL document CHEMBL1961873, “Compounds: GSK PKIS; Assays: Nanosyn kinase panel” (2012) one finds inhibition data, which are given here for seven molecules.

Molecules are shown by their SMILES.

Test [1] has as its target Tyrosine-protein kinase Fyn (Homo sapiens) (UniProt P06241). The conditions noted are these: at 1 µM.
In test [2] the target is Tyrosine-protein kinase HCK (Homo sapiens) (UniProt P08631). The note with it: at 0.1 µM.
Test [3] shares this target. The note with it: at 1 µM.
In test [4] the target is Insulin-like growth factor 1 receptor (Homo sapiens) (UniProt P08069). The note with it: at 0.1 µM.
Insulin-like growth factor 1 receptor (Homo sapiens), sequence (P08069 31-736 limits assumed): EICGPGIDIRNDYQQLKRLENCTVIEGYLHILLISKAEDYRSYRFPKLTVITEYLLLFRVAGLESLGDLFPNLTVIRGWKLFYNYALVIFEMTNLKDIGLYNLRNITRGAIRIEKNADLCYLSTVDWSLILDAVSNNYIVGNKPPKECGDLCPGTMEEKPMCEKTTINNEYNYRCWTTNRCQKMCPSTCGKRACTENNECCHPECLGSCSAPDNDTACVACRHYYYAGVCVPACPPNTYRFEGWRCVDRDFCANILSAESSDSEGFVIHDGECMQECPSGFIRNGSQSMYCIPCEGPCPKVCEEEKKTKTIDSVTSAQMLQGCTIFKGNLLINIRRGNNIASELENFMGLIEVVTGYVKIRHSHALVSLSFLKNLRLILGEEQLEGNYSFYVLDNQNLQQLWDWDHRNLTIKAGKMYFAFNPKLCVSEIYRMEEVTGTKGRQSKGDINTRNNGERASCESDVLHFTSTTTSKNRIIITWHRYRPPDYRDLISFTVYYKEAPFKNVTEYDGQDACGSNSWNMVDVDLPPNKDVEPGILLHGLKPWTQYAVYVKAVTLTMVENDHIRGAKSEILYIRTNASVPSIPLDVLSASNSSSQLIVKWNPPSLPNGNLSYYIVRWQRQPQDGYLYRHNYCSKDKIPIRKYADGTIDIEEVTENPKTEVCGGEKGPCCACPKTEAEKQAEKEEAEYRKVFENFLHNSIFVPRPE
Insulin-like growth factor 1 receptor (Homo sapiens), sequence (P08069 741-1367 limits assumed): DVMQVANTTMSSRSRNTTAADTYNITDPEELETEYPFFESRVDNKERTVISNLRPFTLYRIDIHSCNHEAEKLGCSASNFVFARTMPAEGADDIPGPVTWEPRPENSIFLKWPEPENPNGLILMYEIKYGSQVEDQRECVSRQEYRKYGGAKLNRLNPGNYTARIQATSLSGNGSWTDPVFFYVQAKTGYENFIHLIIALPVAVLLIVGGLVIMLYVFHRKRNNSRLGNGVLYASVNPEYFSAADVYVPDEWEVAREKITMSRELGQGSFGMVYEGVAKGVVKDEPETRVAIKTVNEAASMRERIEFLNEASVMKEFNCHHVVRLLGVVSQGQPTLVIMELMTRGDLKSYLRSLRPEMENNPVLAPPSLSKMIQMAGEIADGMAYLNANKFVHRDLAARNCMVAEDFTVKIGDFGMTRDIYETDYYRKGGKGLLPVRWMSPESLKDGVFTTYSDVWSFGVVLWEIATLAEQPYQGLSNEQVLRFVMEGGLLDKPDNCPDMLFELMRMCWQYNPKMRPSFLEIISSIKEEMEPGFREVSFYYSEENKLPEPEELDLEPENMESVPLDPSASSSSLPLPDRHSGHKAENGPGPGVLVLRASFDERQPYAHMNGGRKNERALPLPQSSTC
For test [5] the target is unchanged. The note with it: at 1 µM.
The target in test [6] is Insulin receptor (Homo sapiens) (UniProt P06213). The note with it: at 0.1 µM.
Test [7] shares this target. The note with it: at 1 µM.
Test [8] concerns the target Insulin receptor-related protein (Homo sapiens) (UniProt P14616). The conditions noted are these: at 0.1 µM.
Test [9] has the same target. The note with it: at 1 µM.
In test [10] the target is T1, Tyrosine-protein kinase ITK/TSK (Homo sapiens) (UniProt Q08881).
T1 sequence (whole entry): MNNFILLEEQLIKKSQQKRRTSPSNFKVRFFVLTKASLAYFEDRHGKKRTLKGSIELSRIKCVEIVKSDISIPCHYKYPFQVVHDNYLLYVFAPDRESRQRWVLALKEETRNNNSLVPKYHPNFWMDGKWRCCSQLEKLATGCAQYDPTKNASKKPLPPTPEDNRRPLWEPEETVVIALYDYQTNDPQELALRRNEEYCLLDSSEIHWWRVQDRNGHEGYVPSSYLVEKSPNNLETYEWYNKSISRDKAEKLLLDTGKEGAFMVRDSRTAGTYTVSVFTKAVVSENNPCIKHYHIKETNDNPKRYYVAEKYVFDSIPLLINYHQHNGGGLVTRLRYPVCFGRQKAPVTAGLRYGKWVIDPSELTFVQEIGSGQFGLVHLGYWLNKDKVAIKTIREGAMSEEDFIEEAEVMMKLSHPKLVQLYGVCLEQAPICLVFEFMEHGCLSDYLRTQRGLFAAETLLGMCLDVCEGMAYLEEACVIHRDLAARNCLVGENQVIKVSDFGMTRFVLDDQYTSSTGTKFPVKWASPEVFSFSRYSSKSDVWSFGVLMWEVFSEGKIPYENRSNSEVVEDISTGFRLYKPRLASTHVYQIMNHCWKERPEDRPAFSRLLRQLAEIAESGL
The note with it: at 0.1 µM.

The target of test [11] is T1, Tyrosine-protein kinase ITK/TSK (Homo sapiens). The note with it: at 1 µM.
Test [12] has as its target Tyrosine-protein kinase JAK1 (Homo sapiens) (UniProt P23458). The note with it: at 0.1 µM.
Test [13] shares this target. The note with it: at 1 µM.
In test [14] the target is Tyrosine-protein kinase JAK2 (Homo sapiens) (UniProt O60674). The conditions noted are these: at 0.1 µM.
Tyrosine-protein kinase JAK2 (Homo sapiens), sequence (O60674 whole entry): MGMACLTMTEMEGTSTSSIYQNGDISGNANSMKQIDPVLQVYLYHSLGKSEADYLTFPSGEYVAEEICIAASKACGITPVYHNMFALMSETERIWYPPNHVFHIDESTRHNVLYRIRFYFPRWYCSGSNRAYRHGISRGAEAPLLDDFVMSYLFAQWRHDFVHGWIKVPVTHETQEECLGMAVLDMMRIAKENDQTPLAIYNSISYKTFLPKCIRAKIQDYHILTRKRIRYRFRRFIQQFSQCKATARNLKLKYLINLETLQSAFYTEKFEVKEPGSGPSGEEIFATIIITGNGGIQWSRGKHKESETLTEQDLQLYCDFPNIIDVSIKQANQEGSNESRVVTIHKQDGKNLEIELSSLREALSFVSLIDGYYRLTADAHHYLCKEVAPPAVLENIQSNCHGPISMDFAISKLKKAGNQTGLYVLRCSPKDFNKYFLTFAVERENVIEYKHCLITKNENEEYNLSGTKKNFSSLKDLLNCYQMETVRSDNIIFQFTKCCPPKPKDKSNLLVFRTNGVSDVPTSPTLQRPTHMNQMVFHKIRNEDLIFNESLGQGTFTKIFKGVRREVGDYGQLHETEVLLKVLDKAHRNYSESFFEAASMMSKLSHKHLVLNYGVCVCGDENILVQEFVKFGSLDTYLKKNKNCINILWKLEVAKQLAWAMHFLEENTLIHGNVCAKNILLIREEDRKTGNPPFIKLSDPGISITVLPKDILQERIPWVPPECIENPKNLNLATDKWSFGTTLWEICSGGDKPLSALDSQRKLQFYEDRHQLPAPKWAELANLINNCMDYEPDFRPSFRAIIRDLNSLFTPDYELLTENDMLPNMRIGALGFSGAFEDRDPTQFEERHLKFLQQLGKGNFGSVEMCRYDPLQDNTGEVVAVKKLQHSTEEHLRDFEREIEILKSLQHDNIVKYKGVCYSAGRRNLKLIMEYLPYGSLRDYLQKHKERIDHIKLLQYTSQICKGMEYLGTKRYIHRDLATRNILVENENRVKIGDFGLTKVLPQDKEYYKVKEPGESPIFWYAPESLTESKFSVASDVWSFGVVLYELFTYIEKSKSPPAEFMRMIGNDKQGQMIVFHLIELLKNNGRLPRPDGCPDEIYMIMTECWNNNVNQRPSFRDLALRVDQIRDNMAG
Test [15] shares this target. The conditions noted are these: at 1 µM.
Test [16] deals with T2, Tyrosine-protein kinase JAK3 (Homo sapiens) (UniProt P52333).
T2 sequence (whole entry): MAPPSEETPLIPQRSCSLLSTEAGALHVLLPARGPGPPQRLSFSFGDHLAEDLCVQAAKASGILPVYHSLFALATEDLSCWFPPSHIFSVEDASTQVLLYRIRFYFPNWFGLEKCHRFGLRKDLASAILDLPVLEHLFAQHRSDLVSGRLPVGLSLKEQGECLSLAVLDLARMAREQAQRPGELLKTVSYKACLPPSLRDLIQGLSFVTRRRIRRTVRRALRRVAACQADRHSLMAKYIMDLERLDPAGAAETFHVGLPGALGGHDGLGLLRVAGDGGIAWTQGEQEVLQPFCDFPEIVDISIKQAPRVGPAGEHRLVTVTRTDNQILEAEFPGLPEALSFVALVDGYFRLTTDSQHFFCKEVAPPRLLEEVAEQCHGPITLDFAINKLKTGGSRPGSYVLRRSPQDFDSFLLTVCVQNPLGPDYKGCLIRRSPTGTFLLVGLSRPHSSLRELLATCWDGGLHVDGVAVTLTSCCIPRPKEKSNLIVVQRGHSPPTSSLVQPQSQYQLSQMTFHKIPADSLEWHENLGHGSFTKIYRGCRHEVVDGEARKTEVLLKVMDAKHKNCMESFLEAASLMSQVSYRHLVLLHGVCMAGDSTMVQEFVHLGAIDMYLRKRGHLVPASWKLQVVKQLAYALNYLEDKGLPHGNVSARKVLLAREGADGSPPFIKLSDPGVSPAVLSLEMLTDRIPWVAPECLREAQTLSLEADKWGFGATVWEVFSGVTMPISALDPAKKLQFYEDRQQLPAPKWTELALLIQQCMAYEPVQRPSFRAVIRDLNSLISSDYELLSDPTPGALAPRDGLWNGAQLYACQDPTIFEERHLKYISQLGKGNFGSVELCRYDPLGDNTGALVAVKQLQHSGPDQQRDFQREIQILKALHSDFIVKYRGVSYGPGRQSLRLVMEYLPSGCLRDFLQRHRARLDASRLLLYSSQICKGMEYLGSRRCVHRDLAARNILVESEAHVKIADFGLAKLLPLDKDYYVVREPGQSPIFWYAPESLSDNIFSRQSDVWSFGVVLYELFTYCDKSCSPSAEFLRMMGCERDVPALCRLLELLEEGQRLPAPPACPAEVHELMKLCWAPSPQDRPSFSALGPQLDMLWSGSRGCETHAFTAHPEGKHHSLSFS
The note with it: at 0.1 µM.

Test [17] addresses T2, Tyrosine-protein kinase JAK3 (Homo sapiens). The note with it: at 1 µM.
The target of test [18] is Vascular endothelial growth factor receptor 2 (Homo sapiens) (UniProt P35968). The conditions noted are these: at 0.1 µM.
The target is the same in test [19]. The note with it: at 1 µM.
Test [20] has as its target Mast/stem cell growth factor receptor Kit (Homo sapiens) (UniProt P10721). The conditions noted are these: at 0.1 µM.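 Note: values are mean inhibition of KIT, from the GSK PKIS dataset.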

Tyrosine-protein kinase JAK1 (Homo sapiens), sequence (P23458 whole entry): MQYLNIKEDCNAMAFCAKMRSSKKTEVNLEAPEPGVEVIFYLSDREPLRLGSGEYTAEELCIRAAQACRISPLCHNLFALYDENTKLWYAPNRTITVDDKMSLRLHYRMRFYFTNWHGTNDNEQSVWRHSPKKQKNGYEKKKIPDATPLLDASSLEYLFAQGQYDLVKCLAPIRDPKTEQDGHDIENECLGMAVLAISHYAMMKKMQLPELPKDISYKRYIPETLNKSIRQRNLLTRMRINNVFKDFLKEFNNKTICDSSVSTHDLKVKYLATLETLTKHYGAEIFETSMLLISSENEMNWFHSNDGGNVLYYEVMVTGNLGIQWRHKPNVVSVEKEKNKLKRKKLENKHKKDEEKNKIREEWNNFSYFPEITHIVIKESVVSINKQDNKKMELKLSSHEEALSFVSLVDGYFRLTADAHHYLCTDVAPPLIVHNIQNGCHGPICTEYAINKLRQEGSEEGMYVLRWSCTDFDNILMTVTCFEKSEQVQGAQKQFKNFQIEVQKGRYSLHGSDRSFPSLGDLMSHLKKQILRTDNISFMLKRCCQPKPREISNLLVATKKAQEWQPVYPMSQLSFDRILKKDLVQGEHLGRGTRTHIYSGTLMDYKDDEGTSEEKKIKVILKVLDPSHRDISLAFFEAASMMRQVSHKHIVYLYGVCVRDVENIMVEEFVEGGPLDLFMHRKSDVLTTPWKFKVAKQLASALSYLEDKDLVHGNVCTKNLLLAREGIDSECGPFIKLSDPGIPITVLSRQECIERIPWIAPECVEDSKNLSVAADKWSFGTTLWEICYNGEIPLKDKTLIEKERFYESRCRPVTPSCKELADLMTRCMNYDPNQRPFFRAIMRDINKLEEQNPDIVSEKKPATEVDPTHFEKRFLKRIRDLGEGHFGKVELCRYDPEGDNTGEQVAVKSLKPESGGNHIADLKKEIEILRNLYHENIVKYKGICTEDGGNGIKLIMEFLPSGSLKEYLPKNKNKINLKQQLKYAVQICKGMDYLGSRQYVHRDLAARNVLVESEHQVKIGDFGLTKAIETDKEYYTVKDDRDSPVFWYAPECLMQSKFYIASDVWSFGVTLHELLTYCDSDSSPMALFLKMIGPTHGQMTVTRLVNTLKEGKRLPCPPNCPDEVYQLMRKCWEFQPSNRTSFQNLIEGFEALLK
Insulin receptor-related protein (Homo sapiens), sequence (P14616 27-742 limits assumed): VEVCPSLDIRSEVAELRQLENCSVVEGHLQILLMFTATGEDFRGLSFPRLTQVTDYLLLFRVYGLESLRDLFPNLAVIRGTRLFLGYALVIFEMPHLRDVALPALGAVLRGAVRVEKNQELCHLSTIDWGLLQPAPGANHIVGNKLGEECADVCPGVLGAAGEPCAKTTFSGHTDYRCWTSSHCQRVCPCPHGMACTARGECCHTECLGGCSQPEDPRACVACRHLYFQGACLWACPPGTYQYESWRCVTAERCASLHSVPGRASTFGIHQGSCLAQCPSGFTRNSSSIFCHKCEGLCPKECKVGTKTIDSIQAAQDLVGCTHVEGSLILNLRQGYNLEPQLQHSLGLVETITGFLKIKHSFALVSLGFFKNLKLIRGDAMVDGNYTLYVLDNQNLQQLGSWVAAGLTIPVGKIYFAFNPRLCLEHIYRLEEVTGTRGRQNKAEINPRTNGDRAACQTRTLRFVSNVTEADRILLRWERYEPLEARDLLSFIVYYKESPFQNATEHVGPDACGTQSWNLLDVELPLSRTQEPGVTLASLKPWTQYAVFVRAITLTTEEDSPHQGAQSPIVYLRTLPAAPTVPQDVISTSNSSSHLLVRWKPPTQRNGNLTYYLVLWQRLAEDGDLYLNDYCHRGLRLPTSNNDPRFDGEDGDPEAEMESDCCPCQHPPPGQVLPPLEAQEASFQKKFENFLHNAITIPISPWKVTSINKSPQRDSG
Insulin receptor-related protein (Homo sapiens), sequence (P14616 747-1297 limits assumed): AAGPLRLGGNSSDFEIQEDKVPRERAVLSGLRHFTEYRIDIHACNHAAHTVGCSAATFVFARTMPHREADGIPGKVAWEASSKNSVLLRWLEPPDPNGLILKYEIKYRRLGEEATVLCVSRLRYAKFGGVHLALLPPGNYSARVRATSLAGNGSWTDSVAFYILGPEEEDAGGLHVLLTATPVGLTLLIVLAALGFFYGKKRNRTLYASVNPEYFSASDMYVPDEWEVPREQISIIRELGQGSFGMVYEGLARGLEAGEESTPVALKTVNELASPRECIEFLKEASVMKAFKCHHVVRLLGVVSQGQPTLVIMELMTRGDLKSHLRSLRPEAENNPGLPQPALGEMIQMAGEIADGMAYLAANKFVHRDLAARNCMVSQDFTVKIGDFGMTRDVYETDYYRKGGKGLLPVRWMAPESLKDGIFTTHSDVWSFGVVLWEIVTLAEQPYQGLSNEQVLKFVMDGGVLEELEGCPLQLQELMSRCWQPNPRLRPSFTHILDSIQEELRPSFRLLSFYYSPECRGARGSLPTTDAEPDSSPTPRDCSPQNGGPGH

`NS(=O)(=O)c1ccc(NC=C2C(=O)Nc3ccc4ncsc4c32)cc1`: the inhibition came to 26.5% in test [1]; 12.2% in test [2]; 43.8% in [3]; 12.2% in test [4]; 26.7% in test [5]; 6.96% in [6]. The inhibition in test [7] was determined as 29.7%; in test [8], 3.96%; in test [9] it was 6.03%; in test [10] it was 2.7%; in test [11], 15.1%; in test [12], 9.37%. In addition, the inhibition was 50.7% in test [13]; 2.72% in test [14]; 23.6% in test [15]; 22.7% in test [16]; 63.7% in [17]; 60.5% in test [18]. Also, the inhibition in test [19] is 71%; in test [20] it was 68.4%.
Turning to `CCS(=O)(=O)c1ccc(OC)c(Nc2nccc(N(C)c3ccc4c(C)n[nH]c4c3)n2)c1`, the inhibition in test [1] turned out to be 65%; in test [2], 39.5%; in test [3], 72.1%; in test [4] it was 12.5%; in [5] it was 12.5%; in test [6], 3.36%. Further, the inhibition in test [7] was determined as 4.35%; in test [8], 1.12%; in test [9] it was 4.55%; in test [10], 0.31%; in test [11], 1.96%; in [12] it was 3.52%. Moreover, the inhibition in test [13] was 5.13%; in [14] it was 1.45%; in test [15], -0.31%; in test [16] it was -1.93%; in test [17], -1.6%; in [18], 78.7%. Also, the figures for the inhibition in test [19] and in [20] were 76.8% and 44.2%, respectively.
As to `N#Cc1c(NC(=O)c2ccccc2F)sc2c1CCCC2`, the inhibition was 3.17% in [1]; -1.54% in [2]; 0.95% in [3]; -4.1% in [4]; 0.01% in test [5]; 1.34% in [6]. Also, the inhibition in test [7] is -1.12%; in test [8], -1.06%; in [9], -1.27%; in test [10] it was -1%; in [11] it was 0.32%; in test [12], 0.4%. Further, the inhibition in [13] was -1.49%; in test [14], -0.7%; in [15] it was -1.01%; in test [16], -1.04%; in test [17], 2.45%; in [18], -3.31%. Also, the inhibition is -0.36% in [19] and -4.4% in test [20].
Turning to `[O-][S+]1CCN(Cc2ccc(-c3ccc4ncnc(Nc5ccc(OCc6ccccc6)c(Cl)c5)c4c3)o2)CC1`, the inhibition in test [1] is 4.61%; in [2], 2.6%; in test [3] it was 3.96%; in test [4], 14.4%; in [5], 10.7%; in test [6], 2%. The inhibition in test [7] is 3.55%; in test [8], -1.65%; in test [9], 0.75%; in test [10], 0.08%; in [11], 1.13%; in test [12] it was 1.27%. In addition, the inhibition was 2.62% in test [13]; 0.66% in test [14]; -0.25% in [15]; -1.01% in test [16]; -0.24% in [17]; 0.96% in test [18]. In addition, the values for the inhibition in [19] and in test [20] were 4% and 1.98%, respectively.
`CN(C)C(=O)O[C@H]1CN[C@H](C#Cc2cc3ncnc(Nc4ccc(OCc5cccc(F)c5)c(Cl)c4)c3s2)C1`: the inhibition worked out at 1.7% in [1]; 4.49% in test [2]; 10.5% in test [3]; 3.22% in test [4]; 2.88% in [5]; 4.02% in test [6]. Besides, the inhibition was 3.06% in test [7]; 0.79% in test [8]; 1.4% in test [9]; 1.49% in [10]; 1.42% in test [11]; 2.35% in test [12]. The inhibition in test [13] is 4.66%; in [14] it was 1.84%; in test [15], 1.89%; in test [16], -0.68%; in test [17], 1.63%; in test [18], 4.69%. Moreover, the results for the inhibition in [19] and in test [20] were 9.06% and 2.32%, respectively.
Consider `O=C1Nc2ccc(-c3cccnc3)cc2C1=Cc1cc(Br)c(O)c(Br)c1`, for which the inhibition in test [1] was 10.5%; in test [2] it was 3.63%; in test [3] it was 11.1%; in test [4], 3.8%; in test [5] it was 4.14%; in test [6] it was 3.63%. The inhibition is 0.1% in test [7]; 4.28% in test [8]; 2.51% in test [9]; 1.58% in [10]; 2.67% in test [11]; 2.38% in [12]. The inhibition in [13] was 1.97%; in test [14] it was 1.07%; in test [15] it was 3.68%; in test [16] it was -1.1%; in [17] it was 15.8%; in test [18], 4.5%. Moreover, the inhibition in test [19] came to 10.1%; in test [20], 3.48%.
As to `CN(C)CCCn1c(-c2nonc2N)nc2cnccc21`, the inhibition in test [1] came to 1.87%; in test [2], 5.43%; in test [3], 6.49%; in test [4], 10.2%; in test [5] it was 9.74%; in test [6], 7.05%. The inhibition in [7] turned out to be 4.75%; in [8], 2.59%; in [9] it was 4.16%; in test [10] it was 1.43%; in test [11], 0.92%; in test [12] it was 4.69%. For the same molecule, the inhibition in [13] was 6.17%; in [14], 1.25%; in test [15], 0.79%; in test [16], -1.68%; in [17] it was -0.27%; in test [18] it was 4.41%. In addition, the inhibition came out at 8.24% in [19] and 2.22% in test [20].

For orientation: inhibition means the change of the read-out against control, counted positive when it falls.
